ELG1 genotox = qHTS screen for small molecules that induce genotoxicity in human embryonic kidney (HEK293T) cells expressing luciferase-tagged ELG1; HEK293T ELG1-luciferase reporter, luminescence, 16 h; Potency, µM (titrated, usually from 46 µM), without a hit: at the top dose activity change, positive = activation, actives largely listed as activators; hit rate 1.3% among 330,000; also: % of control where 0% means no effect; nearly all actives have a fitted effect of over 60% in size
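Step 1: seed 2,000 HEK293T ELG1-luciferase cells per well. Step 2: add compound or DMSO, incubate 16 hr at 37 °C. Step 3: ONE-Glo, 30 min at room temperature, read luminescence.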
Rab9 prom act = qHTS Assay for Rab9 Promoter Activators. Potency, µM (highest dose often 9.22 µM), for the others: top-dose activation, negative = inhibition, usual class: activators. AID 485297, 2010. Huh7 Rab9 promoter-luciferase reporter, luminescence, 24 h. hit rate 2.8% among 320,000; also: % of control where 0% means no effect; nearly all actives have a fitted effect of over 60% in size
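Cells were plated at 1500 per well in reduced-serum medium with 10% FBS and left 2 h. Compound in DMSO was then added for 24 h at 37 °C. Reporter signal was read by luminescence after 10 min with luciferase detection reagent.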
NPC1 prom act = qHTS Assay for NPC1 Promoter Activators | Huh7 NPC1 promoter luciferase reporter, 24 h | Potency, µM (top dose mostly 9.22 µM), for inactives: at the highest dose activation, usual class: activators | hit rate 2.4% among 320,000; also: % of control where 0% means no effect; nearly all actives have a fitted effect of over 60% in size
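Cells: Huh7 expressing luciferase under the NPC1 promoter, 1500/well. Seeded 2 h, compound added, incubated 24 h at 37 °C. Luciferase reagent, 10 min ambient, then luminescence.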
SMN2 splice enh = qHTS Assay for Enhancers of SMN2 Splice Variant Expression; HEK293 SMN2-luciferase splicing reporter, luminescence, 30-36 h; AID 1458, 2008; hit rate 2.8% among 210,000; Potency, µM (titrated, usually from 46.1 µM), for the others: top-dose activity change, positive = activation, hits mostly activators; also: % of control where 0% means no effect; nearly all actives have a fitted effect of over 55% in size
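HEK293 cells carry an SMN2 […]–luciferase reporter in which exon 7 inclusion puts luciferase in frame. Cells were plated 10-12 h before compound addition, then incubated 30-36 h at 37C. ONE-Glo luminescence was read; sodium butyrate at 4.5 mM final served as control.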
FLuc counter = qHTS profiling assay for firefly luciferase inhibitor/activator using purifed enzyme and Km concentrations of substrates (counterscreen for miR-21 project); Potency, µM (doses to about 57.5 µM), for inactives: at the top dose activity change, negative = inhibition, most hits filed as inhibitors; Luciferin 4-monooxygenase (Photinus pyralis), P08659; purified FLuc, Km substrates, luminescence inhibition; AID 588342, 2011; hit rate 6.9% among 360,000;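 also: plate controls were vehicle for no effect and reference inhibitor for full effect; nearly all actives have a fitted effect of over 55% in size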
Target sequence (P08659 whole entry, looked up): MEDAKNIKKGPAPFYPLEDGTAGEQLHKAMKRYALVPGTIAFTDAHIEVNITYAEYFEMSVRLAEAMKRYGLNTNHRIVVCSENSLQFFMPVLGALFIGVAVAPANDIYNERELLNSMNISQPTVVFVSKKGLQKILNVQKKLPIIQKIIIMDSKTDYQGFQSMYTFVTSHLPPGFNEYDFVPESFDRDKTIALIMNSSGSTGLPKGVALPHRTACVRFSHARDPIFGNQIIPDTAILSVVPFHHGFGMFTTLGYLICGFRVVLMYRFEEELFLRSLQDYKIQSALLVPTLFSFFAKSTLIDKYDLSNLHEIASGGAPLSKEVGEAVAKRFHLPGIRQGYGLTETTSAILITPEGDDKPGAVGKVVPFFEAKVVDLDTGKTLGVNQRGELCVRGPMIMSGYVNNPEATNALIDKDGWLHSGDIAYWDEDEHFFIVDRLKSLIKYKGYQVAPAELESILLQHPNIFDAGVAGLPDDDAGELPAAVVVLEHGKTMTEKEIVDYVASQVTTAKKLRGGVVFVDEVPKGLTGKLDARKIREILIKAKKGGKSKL
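Purified P. pyralis luciferase (10nM final) with 10uM D-luciferin and 10uM ATP (Km levels) in 50mM Tris acetate pH 7.5, 10mM Mg acetate, 0.01% Tween-20, 0.05% BSA; qHTS 6-point titration, ~60 µM downward; luminescence read.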
KinaseGlo FLuc = Counterscreen for Luciferase (Kinase-Glo TM) Inhibition; Luciferin 4-monooxygenase (Photuris pensylvanica), Q27757; Kinase-Glo luciferase, ATP luminescence, 8 min; Potency, µM (series often up to 38.3 µM), for the others: at the top dose activity change, negative = inhibition, usual class: inhibitors; hit rate 0.28% among 200,000; AID 1379, 2008; also: % is scaled to controls: 0 for no effect and ±100 for the full control effect; nearly all actives have a fitted effect of over 60% in size
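Substrate mix (final 50 mM imidazole pH 7.2, 50 mM KCl, 7 mM MgCl2, 10 uM ATP, 0.01% Tween 20, 0.05% BSA) plus pin-tool compound, then Kinase-Glo detection mix; 8 min ambient, luminescence read.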
* hit, by the source's call; ? = inconclusive; . = no result shown; [ ] = dose if it differs, or a comment. Most compounds without a hit are left out; they make up all but 7.3% or so of the library. Calls follow the shape of the dose curve; as a rule, active = well fitted curve in the direction sought with a large enough effect; inconclusive = small, poorly fitted or top-dose-only effect, or another doubt; inactive = no such curve, though single readings can be large; an effect the other way counts as inactive or inconclusive. Potency is read from the fitted curve at half-maximal effect.

SMILES	ELG1 genotox	Rab9 prom act	NPC1 prom act	SMN2 splice enh	FLuc counter	KinaseGlo FLuc
CN(C(=O)Nc1ccc(Cl)cc1Cl)C1CCCC1	?	3.98µM*	?	.	19µM*	.
Cc1ccc(Nc2nnc(SCC(=O)NC3CC3)s2)cc1	3.8%	6.3%	0.1%	.	7.57µM*	.
CC(C)CNS(=O)(=O)c1ccc(NC(=O)Cn2nc(-c3ccc(F)cc3)ccc2=O)cc1	0.9%	-3.8%	0.1%	2.8%	-0.2%	1.4%
CCOC(=O)N/N=C/c1ccccc1OCc1ccc(Cl)cc1	2.3%	-4.7%	-1.9%	27.0%	15.1µM*	-1.1%
N#CC1(NC(=O)CSc2nc3ncc(Cl)cc3[nH]2)CCCCC1	3.8%	3.3%	1.0%	.	-1.2%	.
CC(C)(C)C(=O)N1CCN(CCN2C(=O)c3cccc4cccc(c34)C2=O)CC1	-3.0%	5.8%	-0.3%	.	-4.8%	.
N#CCC(=O)Nc1ccc(C(=O)OCC(=O)NC(=O)NCc2ccco2)cc1	5.1%	.	.	.	.	.
NC(=O)COc1ccccc1	-3.4%	-4.8%	-3.8%	.	0.2%	.
Cc1cccc(NC(=O)c2onc3c2CCCC3)n1	0.92µM*	0.398µM*	0.501µM*	.	0.757µM*	4.47µM*
COc1ccc(NC(=O)Nc2ccccn2)cc1OC	?	19.5%	24.3%	.	19µM*	.
CC(C)c1ccc(O)c(NC(=O)c2ncn[nH]2)c1	-1.3%	17.9%	-5.0%	-14.4%	?	-1.7%
Cc1nc2ccccc2n1S(=O)(=O)c1ccc(S(=O)(=O)N2CCCCCC2)cc1	0.7%	9.8%	-0.9%	3.3%	1.3%	0.4%
COC(=O)C(C(C)=O)C1c2ccccc2C=C(C)N1C(=O)OC (stereo not given)	.	.	.	-2.8%[9.22 µM]	.	-7.0%[7.66 µM]
CC1Cc2cc(/C(O)=C3/C(=O)C(=O)N(CCN4CCOCC4)C3c3cccc(O)c3)ccc2O1 (stereo not given)	24.8%	0.3%	-1.9%	6.4%	21.3µM*	-1.8%
O=C(c1cc2ccccc2o1)N1CCCC1	12.5%	12.0%	1.0%	.	-17.9%	-0.6%
S=c1nc(SCc2ccccc2)[nH]c2ccccc12	-14.2%	-0.8%	0.3%	-59.0%	?	-1.0%
CCOc1ccc(CCNC(=O)CN(C)S(=O)(=O)c2ccc3c(c2)CCC(=O)N3)cc1OCC	-2.5%	-3.1%	-2.0%	-19.0%	1.4%	1.2%
O=C1OCc2cccc3cccc1c23	4.3%	-4.2%	-3.8%	-13.0%	3.3%	0.0%
O=C(NC1CCCCC1)c1ccccc1NC(=S)NC(=O)C1CCC1	1.8%	-6.2%	-0.2%	11.9%	-1.6%	6.0%
COc1ccc(NC(=O)c2ccc(NCC3CCCO3)c([N+](=O)[O-])c2)cc1 (stereo not given)	0.0%	-5.1%	-0.6%	-10.6%	?	-1.9%
COc1ccc(-c2cn3nc(SCC(=O)NCC4CCCO4)ccc3n2)cc1 (stereo not given)	?	1.58µM*	?	.	2.69µM*	.
COc1ccccc1NC(=O)COc1ccc2c(c1)OCO2	?	-38.6%	?	.	15.1µM*	.
CC1CCc2c(sc(NC(=O)c3ccc(Cn4cc([N+](=O)[O-])cn4)o3)c2C#N)C1 (stereo not given)	0.6%	6.5%	9.2%	3.0%	13.5µM*	0.8%
Cc1ccc(C(=O)Nc2nc3ccccc3c(=O)s2)cc1	?	1.26µM*	?	?	0.757µM*	-3.2%
CCOC(=O)C1=C(COC(=O)c2cccc(N(C)C)c2)NC(=O)NC1C (stereo not given)	?	2.82µM*	?	.	23.9µM*	.
SMILES	ELG1 genotox	Rab9 prom act	NPC1 prom act	SMN2 splice enh	FLuc counter	KinaseGlo FLuc
NNC(=O)c1sc2cc(C(F)(F)F)cnc2c1-c1ccccn1	2.9%	-1.2%	4.0%	.	-1.7%	.
COc1ccc(Br)cc1C(=O)Nc1ccc(Cc2ccncc2)cc1	-1.9%	1.1%	8.7%	-28.9%	?	-0.4%
CC(=O)Oc1ccccc1-c1nc(/C=C/c2ccccc2)no1	9.2µM*	?	2.82µM*	.	10.7µM*	.
COc1ccc(S(=O)(=O)Nc2cccc(-c3ccc(N4CCCC4)nn3)c2)cc1OC	.	.	.	.	16.9µM*	.
CCC(C)(C)C1CCc2[nH]nc(C(=O)N/N=C(\C)c3ccco3)c2C1 (stereo not given)	?	1.12µM*	3.16µM*	.	2.39µM*	.
O=C(Nc1ccc(CSc2ccccc2)cc1)c1ccccc1	2.6%	20.5%	13.9%	13.9%	4.0%	-13.6%
CCOC(=O)c1sc(=N)n(-c2ccc(OC)cc2)c1C	?	26.0%	29.7%	14.4%	19µM*	-2.5%
CCOC(=O)C1=C(CS(=O)(=O)c2ccccc2)NC(=O)NC1c1ccc(OC)c(OC)c1 (stereo not given)	0.0%	-0.5%	-2.9%	.	-0.6%	.
CCOC(=O)N1CCC(Nc2ncnc3c2cnn3-c2ccc(Cl)cc2)CC1	11.6µM*	?	?	7.9%	?	-3.0%
COc1ccc(-c2cc3ncnc(Cl)c3s2)cc1	?	?	3.55µM*	.	3.38µM*	.
CCOCc1nnc(NC(=O)c2ccc(OC)cc2)s1	14.7%	8.8%	27.4%	17.8µM*	-27.3%	-0.2%
CN(C)CCCNc1cc(C(C)(C)C)nc2c(-c3ccccc3)cnn12	?	3.98µM*	3.55µM*	.	8.49µM*	.
CC(=O)c1ccc(S(=O)(=O)Nc2cccc(-c3ccc(N4CCCCC4)nn3)c2)cc1	.	.	.	.	1.51µM*	.
Cc1ccccc1NC(=O)c1sc2nc3c(c(-c4ccco4)c2c1N)CCCC3	-3.7%	-0.6%	-4.4%	-47.6%	1.9%	-2.1%
COc1cc(C(=O)Nc2cccc(-c3nnc(-c4ccco4)o3)c2)ccc1OC(C)=O	-6.2%	-0.8%	0.0%	-0.3%	15.1µM*	-1.2%

Assay outcomes: PubChem BioAssay, National Center for Advancing Translational Sciences (NCATS)
